# Assay results taken from PubChem BioAssay AID1963822 (ICCB-Longwood Screening Facility, Harvard Medical School, 2024).
# Screen size: about 55,000 compounds; about 90 (0.2%) were called active. How the calls were made is not given here. The sample as a whole holds a higher share of actives than the screen did.
# Test: anaerobic choline-dependent bacterial growth inhibition – minimal medium, absorbance (AID 1963822)
# Details: Gram-negative bacterium anaerobic choline minimal medium
# [1] = measured here: choline growth z-score, timepoint 1, stronger effect = lower value
SMILES,z-score (stronger effect = lower value),z-score [1]
CCc1nc(-c2ccc(C(=O)NCC(=O)Nc3ccc(Cl)cc3)cc2)no1,-0.03 (inactive),-0.94
CC(C)NC(=O)N1CCCC(c2cccc(C(=O)NCc3ccc(Cl)cc3)c2)C1 (stereo unspecified),0.72 (inactive),0.1
CCCCC/C=C\CC1OC1CCCCCCCC(=O)O (stereo unspecified),-3.37 (active),-3.13
O=C(NC1CCCCC1)c1ccc(Cl)c(-n2nnc3cccnc32)c1,0.14 (inactive),0.44
Cn1c(=O)n(C)c2cc(CNCC(O)c3ccccc3)ccc21 (stereo unspecified),-0.37 (inactive),-0.32
Cc1csc2ncc(C(=O)N3CCCCCC3)c(=O)n12,-0.29 (inactive),-0.07
O=C1CN(C(=O)CSc2ccc(Cl)cc2)c2ccccc2N1,-2.07 (inactive),-0.23
Cc1ccc(-n2nc(N3CCCN(C(=O)C4CCC4)CC3)ccc2=O)cc1C,-0.57 (inactive),1.18
COc1ccc(CSc2nccc3c2ccn3CC(=O)NCc2ccc3c(c2)OCO3)cc1,1.77 (inactive),1.27
Brc1ccc(-c2nn[nH]n2)cc1,-1.32 (inactive),-1.04
O=C(Cn1c(=O)c(=O)n(Cc2ccncc2)c2ncccc21)NCCN1CCCCC1,1.65 (inactive),0.64
O=C(CSCc1nc2cccnc2n1C1CCCCC1)NCc1cccc(F)c1,0.62 (inactive),1.42
Cc1nc(-c2csc(S(=O)(=O)N3CCCC(C(=O)N4CCCCC4)C3)c2)no1 (stereo unspecified),0.63 (inactive),-0.32
CCCC(=O)Nc1cccc(OCc2cc(=O)n3ccccc3n2)c1,0.39 (inactive),0.6
CCN1CCN(C(=O)c2cc(N(C)S(=O)(=O)c3ccccc3)ccn2)CC1,0.78 (inactive),0.89
CN1CCN(S(=O)(=O)c2ccc3c(c2)C(C)(C)CN3CC(=O)N2CCCC2)CC1,1.07 (inactive),0.91
COc1cccc(N2C(=O)c3cc(C)nn3CC2(C)C(=O)NCc2ccccc2)c1 (stereo unspecified),0.09 (inactive),-0.96
CN(CCCNC(=O)c1c2c(nc3ccccc13)C(=O)N(C1CCCCC1)C2)c1ccccc1,-0.07 (inactive),-1.59
CCCn1c(=O)c2ccccc2n2c(=O)n(CC(=O)c3ccc(C)cc3C)nc12,-0.82 (inactive),-0.89
Cc1ccc(C)c(Cn2cccc(S(=O)(=O)N3CCCC3)c2=O)c1,1.03 (inactive),0.96
CCOC(=O)c1cnc(SC(CC)C(=O)Nc2ccc(Br)cc2)nc1N (stereo unspecified),0.81 (inactive),0.87
CCCN(C)S(=O)(=O)c1c(C)[nH]c(-c2nnc(C3CCC3)o2)c1C,0.79 (inactive),0.59
CCOc1ccc(NC(=O)Nc2ccc(Cn3cnc(-c4nc(-c5ccc(Cl)cc5)no4)c3)cc2)cc1,0.25 (inactive),0.58
